Structures can show the parent of a compound that is named as a salt. ± gives the standard deviation of the averaged measurements.
What was measured:
Experiment in all cases: growth (OD600 after 10 h); higher = more growth (less inhibition)
[1] = test system: E. coli TESEC Alr+ wild-type control; details: compound 0.1 mM; raw OD600 reference: median of DMSO wells 0.241, cell-free background 0.041
Method: (§1)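 TESEC Mtb Alr E. coli, or the Alr+ wild-type control, in 384-well plates with Prestwick library compounds at 0.1 mM and 1% DMSO, across arabinose induction levels of 1E3 to 1E7 nM. Growth is read as OD600 after 10 h at 37 °C in triplicate biological replicates.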

[2] = test system: E. coli TESEC Mtb Alr; details: compound 0.1 mM
Method: as §1

[3] = test system: E. coli TESEC Mtb Asd; details: compound 0.1 mM
Method: (§2)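 TESEC E. coli strains in which the native enzyme is deleted and replaced by arabinose-inducible Mtb Asd, DapB, CysH or TrpD, each grown in its selective medium. Strains were screened against the Prestwick library at 0.1 mM and 1% DMSO in 384-well format at low and high arabinose induction. Growth is read as OD600 after 10 h in triplicate.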

[4] = test system: E. coli TESEC Mtb DapB; details: compound 0.1 mM
Method: as §2

[5] = test system: E. coli TESEC Mtb Alr; details: compound 0.1 mM; remark: listed apart in the source
Method: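 TESEC Mtb Alr E. coli (ΔaraC ΔtolC ΔentC Δalr ΔdadX, arabinose-inducible Mtb Alr) or the Alr+ wild-type control strain, grown in defined M9-fructose medium without D-alanine in 96-well plates with Prestwick library compounds at 0.1 mM and 1% DMSO. Low Alr induction is 0.1 µM arabinose and high induction is 10 mM arabinose.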

[6] = arabinose 1000 nM, raw OD600 reference: median of DMSO wells 0.294, cell-free background 0.041
[7] = arabinose 10000 nM, raw OD600 reference: median of DMSO wells 0.264, cell-free background 0.041
[8] = arabinose 100000 nM, raw OD600 reference: median of DMSO wells 0.201, cell-free background 0.041
[9] = arabinose 1000000 nM, raw OD600 reference: median of DMSO wells 0.193, cell-free background 0.041
[10] = arabinose 10000000 nM, raw OD600 reference: median of DMSO wells 0.146, cell-free background 0.041
[11] = arabinose induction (level): High, raw OD600 reference: median of DMSO wells 0.331, cell-free background 0.041
[12] = arabinose induction (level): Low, raw OD600 reference: median of DMSO wells 0.417, cell-free background 0.041
[13] = arabinose induction (level): High, raw OD600 reference: median of DMSO wells […], cell-free background 0.041
[14] = arabinose induction (level): Low, raw OD600 reference: median of DMSO wells 0.227, cell-free background 0.041
[15] = arabinose 100 nM, raw OD600 reference: median of DMSO wells 0.413, cell-free background 0.052
[16] = arabinose 10000000 nM, raw OD600 reference: median of DMSO wells […], cell-free background 0.052

SMILES | growth [1] | growth [2, 6] | growth [2, 7] | growth [2, 8] | growth [2, 9] | growth [2, 10] | growth [3, 11] | growth [3, 12] | growth [4, 13] | growth [4, 14] | growth [5, 15] | growth [5, 16]
CC[C@]12CCCN3CCc4c(n(c5ccccc45)C(=O)C1)[C@@H]32 [Eburnamonine (-)] | 0.182 ± 0.0061 | 0.238 ± 0.0081 | 0.257 ± 0.0031 | 0.144 ± 0.0086 | 0.124 ± 0.004 | 0.135 ± 0.0057 | 0.119 ± 0.0043 | 0.27 ± 0.095 | 0.176 ± 0.0063 | 0.176 ± 0.012 | 0.393 ± 0.012 | 0.277 ± 0.015
CCCCOC(=O)c1ccc(O)cc1 [Butylparaben] | 0.137 ± 0.0043 | 0.148 ± 0.0023 | 0.213 ± 0.0083 | 0.157 ± 0.0026 | 0.131 ± 0.0015 | 0.15 ± 0.0048 | 0.174 ± 0.0066 | 0.193 ± 0.017 | 0.175 ± 0.011 | 0.2066 ± 0.00083 | 0.376 ± 0.029 | 0.304 ± 0.019
CCCCOc1ccc(CC(=O)NO)cc1 [Bufexamac] | 0.204 ± 0.0088 | 0.247 ± 0.014 | 0.243 ± 0.0037 | 0.202 ± 0.025 | 0.118 ± 0.0015 | 0.0983 ± 0.0016 | 0.33 ± 0.0049 | 0.418 ± 0.034 | 0.18 ± 0.013 | 0.222 ± 0.088 | 0.4 ± 0.018 | 0.284 ± 0.0052
Nc1ccc(S(=O)(=O)Nc2ccnn2-c2ccccc2)cc1 [Sulfaphenazole] | 0.231 ± 0.0032 | 0.236 ± 0.0082 | 0.1522 ± 0.0011 | 0.197 ± 0.031 | 0.0993 ± 0.0064 | 0.149 ± 0.0051 | 0.335 ± 0.033 | 0.354 ± 0.0096 | 0.163 ± 0.016 | 0.174 ± 0.03 | 0.429 ± 0.0073 | 0.233 ± 0.15
CC(C)COCC(CN(Cc1ccccc1)c1ccccc1)N1CCCC1 (stereo unspecified) [Bepridil hydrochloride] | 0.03963 ± 0.00021 | 0.03953 ± 0.00038 | 0.03937 ± 0.00031 | 0.04057 ± 0.00029 | 0.03933 ± 5.8e-05 | 0.0411 ± 0.0014 | 0.04653 ± 0.00032 | 0.0475 ± 0.0016 | 0.0467 ± 0.0011 | 0.04587 ± 0.00031 | 0.304 ± 0.21 | 0.0512 ± 0.0012
O=C(O)CCC(=O)Nc1ccc(S(=O)(=O)Nc2nccs2)cc1 [Succinylsulfathiazole] | 0.257 ± 0.0064 | 0.328 ± 0.017 | 0.264 ± 0.0094 | 0.21 ± 0.018 | 0.18 ± 0.0018 | 0.157 ± 0.0071 | 0.447 ± 0.027 | 0.432 ± 0.04 | 0.196 ± 0.024 | 0.258 ± 0.028 | 0.4084 ± 0.0019 | 0.317 ± 0.014
CCCNC(C)C(=O)Nc1c(C)csc1C(=O)OC (stereo unspecified) [Articaine hydrochloride] | 0.249 ± 0.0025 | 0.3163 ± 0.0008 | 0.266 ± 0.0049 | 0.213 ± 0.013 | 0.162 ± 0.0036 | 0.147 ± 0.0054 | 0.257 ± 0.064 | 0.442 ± 0.02 | 0.205 ± 0.016 | 0.236 ± 0.043 | 0.407 ± 0.015 | 0.316 ± 0.021
Cc1cnc(C(=O)NCCc2ccc(S(=O)(=O)NC(=O)NC3CCCCC3)cc2)cn1 [Glipizide] | 0.252 ± 0.0045 | 0.289 ± 0.0034 | 0.263 ± 0.0066 | 0.193 ± 0.019 | 0.183 ± 0.0084 | 0.141 ± 0.0039 | 0.341 ± 0.084 | 0.406 ± 0.029 | 0.199 ± 0.032 | 0.256 ± 0.042 | 0.419 ± 0.0083 | 0.222 ± 0.025
O=C1c2cccc(O)c2C(=O)c2c(O)cccc21 [1,8-Dihydroxyanthraquinone] | 0.132 ± 0.0039 | 0.15 ± 0.013 | 0.0699 ± 0.015 | 0.138 ± 0.0019 | 0.0486 ± 0.0032 | 0.153 ± 0.0021 | 0.187 ± 0.013 | 0.147 ± 0.0069 | 0.189 ± 0.0068 | 0.255 ± 0.067 | 0.361 ± 0.0048 | 0.218 ± 0.013
CN(C)CCOC(=O)COc1ccc(Cl)cc1 [Meclofenoxate hydrochloride] | 0.235 ± 0.0029 | 0.3 ± 0.018 | 0.267 ± 0.0092 | 0.199 ± 0.013 | 0.184 ± 0.0027 | 0.138 ± 0.0014 | 0.355 ± 0.032 | 0.426 ± 0.029 | 0.199 ± 0.014 | 0.204 ± 0.019 | 0.4 ± 0.013 | 0.313 ± 0.014
CN/C(=N\CCSCc1nc[nH]c1C)NC#N [Cimetidine] | 0.249 ± 0.0059 | 0.295 ± 0.023 | 0.252 ± 0.0057 | 0.216 ± 0.028 | 0.179 ± 0.00087 | 0.142 ± 0.0033 | 0.376 ± 0.1 | 0.376 ± 0.045 | 0.181 ± 0.012 | 0.206 ± 0.025 | 0.409 ± 0.0072 | 0.337 ± 0.019
CC1(C)O[C@@H]2C[C@H]3[C@@H]4C[C@H](F)C5=CC(=O)C=C[C@]5(C)[C@H]4[C@@H](O)C[C@]3(C)[C@]2(C(=O)CO)O1 [Flunisolide] | 0.204 ± 0.015 | 0.297 ± 0.0098 | 0.261 ± 0.0019 | 0.192 ± 0.011 | 0.159 ± 0.0049 | 0.138 ± 0.0048 | 0.342 ± 0.064 | 0.458 ± 0.025 | 0.214 ± 0.021 | 0.241 ± 0.01 | 0.4 ± 0.0095 | 0.335 ± 0.012
Oc1c(Cl)cc(Cl)c(Cl)c1Cc1c(O)c(Cl)cc(Cl)c1Cl [Hexachlorophene] | 0.0444 ± 0.00067 | 0.04387 ± 0.00038 | 0.0445 ± 0.00086 | 0.04433 ± 0.00015 | 0.04387 ± 5.8e-05 | 0.0464 ± 0.0029 | 0.0582 ± 0.0021 | 0.0553 ± 0.004 | 0.0536 ± 0.0015 | 0.053 ± 0.00044 | 0.063 ± 0.0035 | 0.0602 ± 0.0016
